Laboratory results: ChEMBL document CHEMBL3433997, “St. Jude Leishmania screening dataset” (2016)

Legend:
Type in all cases: functional
[1] = target: Solute carrier family 2, facilitated glucose transporter member 1 (Homo sapiens) (UniProt P11166); test: ST_JUDE_LEISH: Cytotoxicity at 2uM final concentration against transgenic Leishmania Mexicana promastigotes LmGLUT1 that are glucose transport deficient and complemented with the human glucose transporter GLUT1. Activity is measured by DNA content using SYBR green in vitro
Solute carrier family 2, facilitated glucose transporter member 1 (Homo sapiens), sequence (P11166 whole entry): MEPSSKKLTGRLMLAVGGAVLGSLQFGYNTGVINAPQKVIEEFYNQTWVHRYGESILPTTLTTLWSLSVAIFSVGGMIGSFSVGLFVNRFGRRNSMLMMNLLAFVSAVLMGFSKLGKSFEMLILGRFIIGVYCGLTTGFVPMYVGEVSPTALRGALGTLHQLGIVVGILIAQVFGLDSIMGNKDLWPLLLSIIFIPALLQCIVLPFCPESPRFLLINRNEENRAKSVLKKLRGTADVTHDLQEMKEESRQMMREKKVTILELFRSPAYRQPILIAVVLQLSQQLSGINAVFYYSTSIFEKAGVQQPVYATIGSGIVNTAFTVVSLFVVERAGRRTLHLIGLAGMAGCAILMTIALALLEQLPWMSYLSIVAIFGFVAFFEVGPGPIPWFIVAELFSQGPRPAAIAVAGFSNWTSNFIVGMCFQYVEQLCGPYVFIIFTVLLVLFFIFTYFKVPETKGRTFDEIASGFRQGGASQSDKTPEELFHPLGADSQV

[2] = target: Hexose transporter 1 (Plasmodium falciparum) (UniProt O97467); test: ST_JUDE_LEISH: Cytotoxicity at 2uM final concentration against transgenic Leishmania Mexicana promastigotes LmPfHT that are glucose transport deficient and complemented with the Plasmodium falciparum hexose transporter. Activity is measured by DNA content using SYBR green in vitro
[3] = target: Glucose transporter (Leishmania mexicana) (UniProt O61059); test: ST_JUDE_LEISH: Cytotoxicity at 2uM final concentration against transgenic Leishmania Mexicana promastigotes LmGT2 that are glucose transport deficient and complemented with the L. Mexicana glucose transporter 2. Activity is measured by DNA content using SYBR green in vitro

| SMILES | inhibition [1] [%] | inhibition [2] [%] | inhibition [3] [%] |
| --- | --- | --- | --- |
| O=C(NCCCCN1CCN(CC=Cc2ccccc2)CC1)c1ccc(NC(=O)c2cc(Cl)cc(Cl)c2)cc1 | -0.99 | -0.05 | -0.79 |
| OC[C@H](Nc1nc(C(Oc2ccccc2)c2ccccc2)nc2[nH]ncc12)c1ccccc1 (stereo partly specified) | 7.13 | 4.93 | 4.96 |
| N#Cc1cncc(-c2nc3c(N4CCCC(N)C4)cccc3n2CCNCc2ccccc2)c1 (stereo unspecified) | 6.64 | 5.11 | 8.87 |
| CCOc1ccc(-c2nonc2NC(=O)c2ccco2)cc1OCC | 1.01 | -0.52 | 0.72 |
| CC(C)COc1ccc(Cl)cc1Cc1nc(-c2nc3ccc(N4CCN(C)CC4)nc3[nH]2)cs1 | -3.46 | 1.5 | 3.9 |
| O=C(Nc1ccc(S(=O)(=O)N2CCCCC2)cc1)c1cc(-c2ccccc2O)n[nH]1 | 11.8 | 12 | 10.8 |
| O=C(/C=C/c1ccc(Cl)c(Cl)c1)NC1CCC(CN2CCC(c3nc4cc(O)ccc4[nH]3)CC2)CC1 (stereo unspecified) | 2.81 | 3.99 | 2.71 |
| CC(=O)Nc1nc(C(=O)Nc2cccc(-c3ccc(-c4nc5ccccc5[nH]4)cc3)c2)cs1 | 13 | 11.8 | 10.3 |
| COc1ccc(C(=O)O)cc1OCc1ccccc1 | 0.41 | -0.29 | 0.75 |
| O=C(NC1CCCC1)c1cc2c(=O)n3ccccc3nc2[nH]/c1=N/CCc1ccccc1 | 11.5 | 8.49 | 5.94 |
| O=C(Nc1cc(C(F)(F)F)cc(C(F)(F)F)c1)Nc1ccc(Cl)c(Cl)c1 | 0.47 | 1.04 | 1.22 |
| O=C(/C=C/c1ccc(Cl)c(Cl)c1)NCCCCCN1CCC(c2cn[nH]c2-c2ccccc2)CC1 | 4.33 | 3.45 | 1.87 |
| CCOc1cc(Cc2cnc(N)nc2N)ccc1OC | 0.52 | 0.12 | -0.73 |
| COc1cc2nc(N3CCC(CNC(=O)c4ccc(-c5ccc(C(=O)N(C)C)cc5OCCO)cc4)CC3)nc(N)c2cc1OC | -1.09 | 2.24 | 1.27 |
| O=C(NCc1ccc(Cl)cc1)c1ccc(CN2CCCN(Cc3cccc(O)c3)CC2)cc1 | 0.86 | 0.62 | 2.04 |
| Nc1nccc(-c2ccc3c(-c4cccc(F)c4)cnc(N)c3c2)n1 | -0.44 | 3.51 | -0.84 |
| Cc1c(F)cc(C(=O)NC2CC2)cc1-c1ccc2c(cnn2S(=O)(=O)c2ccc(F)c(F)c2)c1 | 5.87 | 5.31 | 5.54 |
| Cc1ccn2c(N(Cc3ccccc3)C(=O)c3ccc(Cl)c(Cl)c3)c(-c3ccccc3)nc2c1 | 4.28 | 3.03 | 0.79 |
| O=S(=O)(Nc1ccc(CCN2CCC(N3CCCCC3)CC2)cc1)c1cccc(C(F)(F)F)c1 | 6.42 | 7.5 | 5.56 |
| N=C(N)NCC=C(c1ccccc1)c1ccccc1 | 8.32 | 5.26 | 6.35 |
| O=C(CNCC1CCCCC1)Nc1cc(C(F)(F)F)ccc1Cl | 1.93 | 0.51 | 1.07 |
| CC(=O)Nc1ccc(CN2CCC(NC(=O)c3cc(-c4ccc(N(C)C)cc4)cs3)C2)cc1 (stereo unspecified) | 1.62 | 3.72 | 4.39 |
| O=C(Nc1cccc(OC2CCN(Cc3ccccc3)CC2)c1)c1ccc(Cl)c(Cl)c1 | 3.35 | 1.85 | 3.44 |
| COc1ccc(CCN(Cc2cccs2)C(=O)c2cc3sccc3n2C)cc1OC | 0.3 | 0.45 | 0.18 |

| SMILES | inhibition [1] [%] | inhibition [2] [%] | inhibition [3] [%] |
| --- | --- | --- | --- |
| Cc1ccc(CNC(=O)c2cc3c(=O)n4cccc(C)c4nc3n(CCN3CCOCC3)c2=N)cc1 | -0.35 | 1 | 1.48 |
| OC(CNc1cccc(Cl)c1)Cn1c2ccc(Cl)cc2c2cc(Cl)ccc21 (stereo unspecified) | 3.75 | 1.59 | 2.34 |
| Cn1cccc1CCNCc1ccc(-c2cccc(-c3nc4ccccc4[nH]3)c2)cc1 | 3.79 | 3.07 | 2.55 |
| NS(=O)(=O)c1cccc(Nc2nccc(-c3cnn4ncccc34)n2)c1 | 50.6 | 76.5 | 64.8 |
| OC1CCCN(Cc2ccc(-c3ccc(-c4nc5cc(F)ccc5[nH]4)cc3)cc2)C1 (stereo unspecified) | 9.06 | 8.43 | 6.49 |
| CCOc1cc(C(=O)N[C@@H](Cc2ccccc2)[C@H](O)CNC(C)(C)c2cccc(OC)c2)cc(N2CCCS2(=O)=O)c1 | 2.48 | -0.71 | 0.74 |
| CSc1cccc(Nc2nc3ccc(S(=O)(=O)NCC(C)C)cc3n2C(C)C(C)C)c1 (stereo unspecified) | 2.75 | 4.12 | 2.98 |
| COc1ccc2ncc(F)c(NC(=O)C3CCC(NCc4cc5c(F)cccc5[nH]4)CC3)c2n1 (stereo unspecified) | 77.5 | 80.8 | 77.4 |
| Nc1ncc(-c2cccc(F)c2)cc1-c1nc2cc(F)ccc2[nH]1 | 4.17 | 11.1 | 6.56 |
| CC(C)OC(=O)c1ccccc1S(N)(=O)=O | 15.3 | 12.7 | 7.97 |
| Cc1ccc(NC(=O)c2cccc(CN3CCCN(CC4CCCCC4)CC3)c2)cc1F | -0.17 | 0.26 | 0.75 |
| CCCN1CCCN(Cc2cccc(NC(=O)c3ccc(-c4ccccc4)cc3)c2)CC1 | 0.74 | 0.03 | -5.12 |
| Cc1nc(-c2nc(N3CCC(C(N)=O)CC3)ncc2-c2ccsc2)sc1C | 8.94 | 7.69 | 6.73 |
| c1ccc(Oc2ccc(Nc3ccnc4cc(-c5cccc(CNCCN6CCOCC6)c5)ccc34)cc2)cc1 | -0.34 | -0.08 | 1.68 |
| CC(C)c1cccc(OCC2CCN(c3ncc(C(=O)NC4CC4)cc3Cl)CC2)c1 | 1.56 | -0.04 | -0.2 |
| CN1CCN(Cc2ccc(-c3cc4c(Nc5ccc(OCc6cccc(F)c6)c(Cl)c5)ncnc4s3)[nH]2)CC1 | 12.7 | 11.4 | 8.25 |
| CN1CCC(N(Cc2ccc(-c3ccc(C(F)(F)F)cc3)nc2)C(=O)Cn2c(CCc3cccc(F)c3F)cc(=O)c3ccccc32)CC1 | 6.73 | 6.06 | 7.68 |
| COc1ccc(CNCC(C)(C)c2nc(-c3ccc(Cl)c(O)c3)c(-c3ccncc3)[nH]2)cc1 | 0.93 | 0.9 | -2.74 |
| NC1CCN(c2nc(NCCc3ccc(O)cc3)nc(NCc3ccccc3-c3ccccc3)n2)CC1 | -0.15 | 0.54 | 0.38 |
| Nc1c(C(=O)NCCCCN2CCN(c3nsc4ccccc34)CC2)sc2ccccc12 | 5.13 | 4.14 | 2.39 |
| CN1CCCC1CCCOC(=O)c1ccc(N)cc1 (stereo unspecified) | 3.24 | 3.07 | 2.42 |
| c1cc(CN2CCN(CCN3CCOCC3)CC2)cc(-c2csc(-c3nc4ccccc4[nH]3)c2)c1 | 5.51 | 5.16 | 4.63 |
| CCn1cc(CN2CCCC(C(=O)Nc3ccc(-c4nc5ccccc5[nH]4)cc3)C2)c(C)n1 (stereo unspecified) | 3.61 | 4.26 | 3.25 |
| Cc1ccc(CNC(=O)c2cnc(N3CCN(c4ccncc4)CC3)c(Cl)c2)cc1 | 4.68 | 6.64 | 3.12 |

| SMILES | inhibition [1] [%] | inhibition [2] [%] | inhibition [3] [%] |
| --- | --- | --- | --- |
| CCN1CCN(c2ccc(Nc3c4ccccc4nc4ccccc34)cc2)CC1 | 7.35 | 10.6 | 2.24 |
| Cc1cc(=NN=Cc2ccccc2Cl)c2ccc(F)cc2[nH]1 | 6.47 | 6.14 | 3.93 |
| Cc1cccc(CN2CCC(C(=O)Nc3ccc(-c4nc5ccccc5[nH]4)cc3)CC2)n1 | 2.6 | 2.69 | 3.71 |
| O=C(NCCCN1CCOCC1)c1ccc(-c2cccc(NC(=O)c3ccc(Cl)c(Cl)c3)c2)cc1 | 2.04 | 1.79 | -0.88 |
| CCN1CCN(c2cc(C)c3cc(NC(=O)c4cccc([N+](=O)[O-])c4)ccc3n2)CC1 | -0.98 | 0.44 | -1.42 |
| COc1ccccc1-c1ccc(CNC(=O)C(CN2CCN(C)CC2)c2ccccc2)cc1 (stereo unspecified) | 2.94 | 1.12 | 2.44 |
| O=C(Nc1cccc(-c2nn3ccccc3c2-c2ccnc(Nc3ccc(Cc4ccncc4)cc3)n2)c1)c1c(F)cccc1F | 12 | 17.3 | 13.2 |
| CCN1CCC(N(Cc2ccc(-c3ccc(C(F)(F)F)cc3)cc2)C(=O)Cn2c(SCc3ccc(F)cc3)nc(=O)c3c2CCC3)CC1 | -0.04 | -0.63 | -2.05 |
| Fc1cc(Cl)ccc1Nc1ccnc2cc(-c3ccc(CN4CCCCC4)o3)ccc12 | 2.55 | 1.59 | 0.77 |
| N#Cc1cccc(NC(=O)Nc2cccc(OC3CCN(Cc4ccccc4)CC3)c2)c1 | 0.82 | 0.59 | -0.29 |
| O=C(c1ccc(-c2cnc3[nH]cc(-c4ccc(C(=O)N5CCOCC5)cc4)c3c2)cc1)N1CCOCC1 | -0.49 | -1.48 | -1.88 |
| NC(=O)c1cc2nc(Nc3ccc(F)cc3)nc(Nc3ccc(S(N)(=O)=O)cc3)c2[nH]1 | 1.3 | 0.26 | 0.35 |
| CN1CCCN(Cc2ccc(-c3cccc(NC(=O)c4ccc(Cl)cc4)c3)cc2)CC1 | 3.92 | 0.88 | 0.76 |
| CCCNCc1ccc(-c2ccc(CN(C(=O)c3nn(-c4ccccc4)nc3C)C3CC3)cc2)nc1 | 0.19 | 0.58 | 0.38 |
| Cc1ccc(O)cc1C[C@@H]1C(=O)CC[C@@]2(C)[C@H]1CC[C@]2(C)O | -1.27 | 1 | 2.57 |
| COc1ccc(CN2CCC(Oc3cccc(NC(=O)c4ccc(C(F)(F)F)cc4)c3)CC2)cc1 | 0.69 | 1.18 | 3.45 |
| O=C(Nc1ccc(Br)cc1)c1cc(Br)ccc1NS(=O)(=O)c1ccc(C(F)(F)F)cc1 | 0.82 | 0.98 | 0.46 |
| Nc1c2ccccc2nc2cc([N+](=O)[O-])ccc12 | 8.44 | 9.98 | 0.99 |
| COc1ccc(CN2CCN(Cc3cc(Cl)ccc3O)CC2CCO)c(C)c1C (stereo unspecified) | -1.12 | 0.94 | 0.13 |
| CC(C)(CNCc1ccc(Cl)cc1)c1nc(-c2ccc(Cl)c(O)c2)c(-c2ccncc2)[nH]1 | 0.66 | 0.31 | -1.23 |
| Cc1nc(C)c(-c2ccc(Cl)cc2)c(O)c1I | 4.26 | 2.05 | 2.3 |
| COc1ccc(C=NN=c2cc(C)[nH]c3ccc(C)cc23)c2ccccc12 | 0.11 | 1.75 | -1.89 |
| O=C(Nc1ccc(OC2CCN(Cc3ccc(F)cc3)C2)c(Cl)c1)c1ccc(F)cc1 (stereo unspecified) | -0.04 | -0.69 | -1.62 |
| Cc1onc(-c2c(Cl)cccc2Cl)c1C(=O)NC1=NC(C)(C)ON1c1ccccc1 | 5.88 | 5.44 | 4.86 |
